We go through 9 compounds from PubChem BioAssay (EPA / NIEHS).

Results filed as inconclusive are left out. Where a structure was tested more than once in an assay, its records may differ in their call. Calls of active or inactive are those of the source. How the source made its calls, unless noted: active means hit-call score of the fitted dose curve at least 0.9, where 1 is the maximum; inconclusive means response in the unintended direction; inactive means score below 0.9.

Assay [1] can be described thus: ATG_TAL_CIS: Attagene CIS-FACTORIAL HepG2 Assay for human TAL Basal Promoter (AID 2282966; active means hit-call score of the fitted dose curve at least 0.9, where 1 is the maximum; inactive means score below 0.9;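 further: background control endpoint measuring basal TAL promoter reporter mRNA not a specific factor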). As to conditions: HepG2 Attagene cis-factorial TAL promoter reporter; actives raise or lower the signal. The procedure, abridged: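 HepG2 cells were transiently transfected with promoter-driven multiplexed reporter units and dosed for 24 h. Reporter mRNA was measured by RT-PCR with capillary electrophoresis fluorescence; bidirectional fits used DMSO as baseline, serving as a background control.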

The nature of assay [2]: ATG_TGFb_CIS: Attagene CIS-FACTORIAL HepG2 Assay for human Transforming Growth Factor (TGF) (AID 2282967; active means hit-call score of the fitted dose curve at least 0.9, where 1 is the maximum; inactive means score below 0.9). As to conditions: HepG2 Attagene CIS TGFb reporter, mRNA transcription; actives raise or lower the signal. The method in brief:
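Cells were dosed for 24 hours, after which total RNA was reverse-transcribed and reporter sequences amplified, labeled and sized by capillary electrophoresis. Activity was fitted in both directions against DMSO.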

The nature of assay [3]: ATG_VDRE_CIS: Attagene CIS-FACTORIAL HepG2 Assay for human Vitamin D Receptor Element (VDRE) (AID 2282968; active means hit-call score of the fitted dose curve at least 0.9, where 1 is the maximum; inactive means score below 0.9). The conditions noted are these: HepG2 VDRE cis-reporter transcription, actives raise or lower the signal. The procedure, abridged:
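Reporter mRNA induction, quantified by capillary electrophoresis of fluorescently labelled RT-PCR products, was read 24 h after dosing HepG2 cells carrying transiently transfected cis-regulated reporter units; gain or loss relative to DMSO.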

In assay [4] the target is Estrogen receptor (Homo sapiens) (UniProt P03372). The assay is described as follows: ATG_ERa_TRANS: Attagene TRANS-FACTORIAL HepG2 Assay for human Estrogen Receptor alpha (ERa) (AID 2282970). As to conditions: HepG2 Attagene TRANS ERa GAL4 reporter, mRNA. The procedure, abridged: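 HepG2 cells transiently transfected with multiplexed GAL4-UAS reporter units; ERa activity read via exogenous chimeric NR-Gal4 protein. After 24 hour compound exposure, reporter mRNA measured by RT-PCR with 6-FAM labelling and capillary electrophoresis; gain-of-signal fitted relative to DMSO.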

For assay [5], the target named is X-box-binding protein 1 (Homo sapiens) (UniProt P17861). Put plainly: ATG_Xbp1_CIS: Attagene CIS-FACTORIAL HepG2 Assay for human X-box Binding Protein 1 (XBP1) (AID 2282972; active means hit-call score of the fitted dose curve at least 0.9, where 1 is the maximum; inactive means score below 0.9). As to conditions: HepG2 XBP1 cis-element reporter, Attagene multiplex; actives raise or lower the signal. The method in brief:
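After a 24-hour chemical exposure of HepG2 cells carrying cis-regulated reporters, reporter mRNA levels are assessed. Quantification uses RT-PCR, 6-FAM labelling and capillary electrophoresis. Gain- or loss-of-signal is fitted against DMSO.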

Assay [6] in a line: ATG_GAL4_TRANS: Attagene TRANS-FACTORIAL HepG2 Assay for GAL4 (Internal Marker) (AID 2282976). The conditions noted are these: HepG2 Attagene TRANS GAL4 internal marker reporter. The procedure, abridged: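 HepG2 cells transiently transfected with multiplexed GAL4-UAS reporter constructs were dosed for 24 h. Reporter mRNA was measured by RT-PCR, 6-FAM primer extension, HpaI digestion and capillary electrophoresis, and gain of signal was fitted relative to DMSO.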

The target in assay [7] is Estrogen-related receptor gamma (Homo sapiens) (UniProt P62508). Put plainly: ATG_ERRg_TRANS: Attagene TRANS-FACTORIAL HepG2 Assay for human Estrogen-Related Receptor gamma (ERRg) (AID 2282977).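 Further: hits increase reporter signal over DMSO so potencies reflect activators.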 As to conditions: HepG2 Attagene TRANS reporter, ERRg transactivation. The procedure, abridged: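 Transfect HepG2 with multiple GAL4-UAS reporter transcription units; dose chemicals 24 h; isolate RNA, reverse-transcribe with oligo(dT), PCR-amplify, label with 6-FAM, digest with HpaI; size fragments by capillary electrophoresis. DMSO serves as negative control.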

Assay [8] deals with Glucocorticoid receptor (Homo sapiens) (UniProt P04150). The assay is described as follows: ATG_GR_TRANS: Attagene TRANS-FACTORIAL HepG2 Assay for human Glucocorticoid Receptor (GR) (AID 2282978).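 Further: activators score as hits since higher reporter transcript over DMSO is fitted.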 The conditions noted are these: HepG2 Attagene TRANS GR reporter, mRNA transcription. The method in brief:
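Readout is reporter transcript from a chimeric GR-Gal4 acting on GAL4-UAS in transfected human HepG2 liver cells after 24 h exposure, quantified by RT-PCR and capillary electrophoresis. Activation fitted upward against DMSO.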

The nature of assay [9]: ATG_M_06_TRANS: Attagene TRANS-FACTORIAL HepG2 Assay for M06 Transcription Factor (Internal Marker) (AID 2282983).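 Further: reporter transcript level by RT-PCR then capillary electrophoresis fluorescence.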 The conditions noted are these: HepG2 Attagene TRANS M06 internal marker reporter. The procedure, abridged: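 HepG2 cells transiently transfected with multiplexed GAL4-UAS reporter transcription units; after 24 h compound exposure, reporter mRNA measured by RT-PCR, FAM-labelled primer extension, HpaI digestion and capillary electrophoresis. Gain-of-signal fitted versus DMSO baseline; background control readout.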

A short description of assay [10]: ATG_M_32_TRANS: Attagene TRANS-FACTORIAL HepG2 Assay for M32 Transcription Factor (Internal Marker) (AID 2282984). As to conditions: HepG2 Attagene TRANS M32 internal marker reporter. The method in brief: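 Measures reporter mRNA induction in human HepG2 liver cells after 24 h chemical treatment. Transcripts from transiently transfected GAL4-UAS reporter units are amplified, fluorescently labelled and sized by capillary electrophoresis; gain of signal relative to DMSO.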

The target in assay [11] is Nuclear receptor subfamily 4 group A member 2 (Homo sapiens) (UniProt P43354). The assay is described as follows: ATG_NURR1_TRANS: Attagene TRANS-FACTORIAL HepG2 Assay for human Nuclear Receptor Related Protein 1 (NURR1) (AID 2282985). As to conditions: HepG2 Attagene TRANS reporter, mRNA readout. The procedure, abridged: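 Transient transfection of HepG2, human liver cells, with multiple GAL4-UAS reporter transcription units. Cells dosed 24 h, RNA isolated, reverse-transcribed, PCR-amplified, FAM-labelled, HpaI-digested, sized by capillary electrophoresis. DMSO served as negative control.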

The target of assay [12] is Transcriptional activator Myb (Homo sapiens) (UniProt P10242). The assay is described as follows: ATG_Myb_CIS: Attagene CIS-FACTORIAL HepG2 Assay for human Myeloblastosis (Myb) Proto-Oncogene Transcription Factor (AID 2282986; active means hit-call score of the fitted dose curve at least 0.9, where 1 is the maximum; inactive means score below 0.9). As to conditions: HepG2 Attagene CIS-FACTORIAL Myb reporter transcription; actives raise or lower the signal. The procedure, abridged:
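Reporter mRNA is quantified by RT-PCR and capillary electrophoresis 24 h after dosing HepG2 cells transfected with cis-regulated reporter units, which track endogenous transcription factor activity. Gain and loss of signal are fitted versus DMSO baseline.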

Assay [13] deals with Nuclear respiratory factor 1 (Homo sapiens) (UniProt Q16656). Put plainly: ATG_NRF1_CIS: Attagene CIS-FACTORIAL HepG2 Assay for human Nuclear Respiratory Factor 1 (NRF1) Orphan Gene (AID 2282987; active means hit-call score of the fitted dose curve at least 0.9, where 1 is the maximum; inactive means score below 0.9). As to conditions: HepG2 NRF1 cis-element reporter, Attagene multiplex; actives raise or lower the signal. The method in brief: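 Endogenous NRF1-driven reporter transcription in transfected HepG2 cells after 24 h treatment. Readout: RT-PCR products, 6-FAM labelled and resolved by capillary electrophoresis; changes fitted both directions relative to DMSO.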

Assay [14] deals with Bile acid receptor (Homo sapiens) (UniProt Q96RI1). Put plainly: ATG_FXR_TRANS: Attagene TRANS-FACTORIAL HepG2 Assay for Farnesoid X Receptor (FXR) (AID 2282979).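 Further: hits raise reporter mRNA above DMSO so AC50 marks FXR activation.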 As to conditions: HepG2 Attagene TRANS FXR-GAL4 reporter transcription. The method in brief: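 HepG2 cells transiently transfected with reporter constructs in which a chimeric FXR-GAL4 protein drives a GAL4-UAS reporter; 24 h compound exposure. Reporter mRNA measured by RT-PCR, FAM labelling, HpaI digestion and capillary electrophoresis; gain-of-signal versus DMSO.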

The target in assay [15] is Oxysterols receptor LXR-alpha (Homo sapiens) (UniProt Q13133). The assay is described as follows: ATG_LXRa_TRANS: Attagene TRANS-FACTORIAL HepG2 Assay for human Liver X Receptor alpha (LXRa) (AID 2282980). As to conditions: HepG2 Attagene TRANS reporter, LXRa transactivation. The method in brief: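 HepG2 cells were transiently transfected with multiplexed reporter units driven by chimeric LXRa–GAL4 fusion proteins, then dosed for 24 h. Reporter mRNA was quantified by RT-PCR, fluorescent labelling and capillary electrophoresis; gain of signal fitted against DMSO baseline.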

Assay [16] deals with Hepatocyte nuclear factor 4-alpha (Homo sapiens) (UniProt P41235). Put plainly: ATG_HNF4a_TRANS: Attagene TRANS-FACTORIAL HepG2 Assay for human Hepatocyte Nuclear Factor 4 alpha (HNF4a) (AID 2282982). As to conditions: HepG2 HNF4a transactivation reporter, mRNA readout. The method in brief:
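Readout is fluorescent reporter-transcript fragments resolved by capillary electrophoresis after RT-PCR from HepG2 cells dosed for 24 h. Cells carried transfected GAL4-UAS reporter constructs measuring exogenous NR-GAL4 chimera activity; DMSO served as baseline.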

Assay [17] deals with Steroid hormone receptor ERR1 (Homo sapiens) (UniProt P11474). Put plainly: ATG_ERRa_TRANS: Attagene TRANS-FACTORIAL HepG2 Assay for human Estrogen-Related Receptor alpha (ERRa) (AID 2282971). As to conditions: HepG2 Attagene TRANS reporter, ERRa transactivation. The method in brief:
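HepG2 cells transiently transfected with multiplexed GAL4-UAS reporter units reading chimeric ERRa-Gal4 activity; 24 h compound exposure. Reporter mRNA measured by RT-PCR, 6-FAM labelling, HpaI digest and capillary electrophoresis; gain of signal fitted versus DMSO baseline.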

A short description of assay [18]: ATG_M_19_TRANS: Attagene TRANS-FACTORIAL HepG2 Assay for M19 Transcription Factor (Internal Marker) (AID 2282974). As to conditions: HepG2 Attagene TRANS-FACTORIAL M19 internal marker reporter. The method in brief: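 Background-control readout: after 24 h chemical exposure of transfected HepG2 carrying GAL4-driven reporter units, RNA was reverse-transcribed, amplified, fluorescently labeled and sized by capillary electrophoresis; gain-of-signal fit against DMSO.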

Chain of Oxysterols receptor LXR-alpha (Homo sapiens) (Q13133 whole entry, looked up, the tested form may be a part): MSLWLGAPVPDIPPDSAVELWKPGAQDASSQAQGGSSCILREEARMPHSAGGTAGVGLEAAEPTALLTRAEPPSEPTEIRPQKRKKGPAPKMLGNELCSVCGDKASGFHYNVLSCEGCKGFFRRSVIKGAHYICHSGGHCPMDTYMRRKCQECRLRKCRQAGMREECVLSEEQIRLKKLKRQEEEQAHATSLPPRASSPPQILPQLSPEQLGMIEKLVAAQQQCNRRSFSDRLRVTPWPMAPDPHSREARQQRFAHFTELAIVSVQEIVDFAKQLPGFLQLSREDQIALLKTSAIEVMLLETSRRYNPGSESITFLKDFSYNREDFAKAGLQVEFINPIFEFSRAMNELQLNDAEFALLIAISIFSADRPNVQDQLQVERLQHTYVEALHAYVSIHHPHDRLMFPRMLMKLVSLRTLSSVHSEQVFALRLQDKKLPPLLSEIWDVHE
Chain of Hepatocyte nuclear factor 4-alpha (Homo sapiens) (P41235 whole entry, looked up, the tested form may be a part): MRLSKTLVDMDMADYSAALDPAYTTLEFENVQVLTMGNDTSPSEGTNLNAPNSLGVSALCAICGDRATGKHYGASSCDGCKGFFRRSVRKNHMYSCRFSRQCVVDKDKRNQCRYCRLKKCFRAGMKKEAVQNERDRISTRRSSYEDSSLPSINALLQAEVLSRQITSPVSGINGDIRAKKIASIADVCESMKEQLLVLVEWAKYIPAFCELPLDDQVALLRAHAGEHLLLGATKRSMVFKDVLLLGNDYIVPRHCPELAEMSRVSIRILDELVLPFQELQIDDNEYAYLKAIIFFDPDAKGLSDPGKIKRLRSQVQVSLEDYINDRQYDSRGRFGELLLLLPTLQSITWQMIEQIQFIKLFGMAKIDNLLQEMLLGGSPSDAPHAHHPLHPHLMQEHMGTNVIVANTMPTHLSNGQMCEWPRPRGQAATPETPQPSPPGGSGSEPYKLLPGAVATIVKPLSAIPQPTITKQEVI
Chain of Nuclear receptor subfamily 4 group A member 2 (Homo sapiens) (P43354 whole entry, looked up, the tested form may be a part): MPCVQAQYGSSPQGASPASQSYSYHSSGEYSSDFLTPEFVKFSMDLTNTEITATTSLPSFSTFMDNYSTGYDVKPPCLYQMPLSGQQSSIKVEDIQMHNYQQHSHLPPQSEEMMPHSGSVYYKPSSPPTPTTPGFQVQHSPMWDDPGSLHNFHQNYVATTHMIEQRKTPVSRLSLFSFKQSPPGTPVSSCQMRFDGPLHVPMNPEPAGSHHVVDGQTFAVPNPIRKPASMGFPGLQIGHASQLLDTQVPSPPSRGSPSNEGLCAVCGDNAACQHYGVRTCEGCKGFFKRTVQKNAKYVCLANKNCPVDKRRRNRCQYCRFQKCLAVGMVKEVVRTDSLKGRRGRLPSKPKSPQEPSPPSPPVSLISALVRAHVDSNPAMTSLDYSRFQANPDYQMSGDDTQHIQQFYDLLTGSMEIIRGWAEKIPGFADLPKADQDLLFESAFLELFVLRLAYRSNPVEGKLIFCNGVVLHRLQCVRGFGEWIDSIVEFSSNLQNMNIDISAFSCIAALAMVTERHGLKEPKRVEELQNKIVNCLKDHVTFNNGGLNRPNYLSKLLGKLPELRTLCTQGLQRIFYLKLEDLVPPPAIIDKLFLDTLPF
Chain of Nuclear respiratory factor 1 (Homo sapiens) (Q16656 whole entry, looked up): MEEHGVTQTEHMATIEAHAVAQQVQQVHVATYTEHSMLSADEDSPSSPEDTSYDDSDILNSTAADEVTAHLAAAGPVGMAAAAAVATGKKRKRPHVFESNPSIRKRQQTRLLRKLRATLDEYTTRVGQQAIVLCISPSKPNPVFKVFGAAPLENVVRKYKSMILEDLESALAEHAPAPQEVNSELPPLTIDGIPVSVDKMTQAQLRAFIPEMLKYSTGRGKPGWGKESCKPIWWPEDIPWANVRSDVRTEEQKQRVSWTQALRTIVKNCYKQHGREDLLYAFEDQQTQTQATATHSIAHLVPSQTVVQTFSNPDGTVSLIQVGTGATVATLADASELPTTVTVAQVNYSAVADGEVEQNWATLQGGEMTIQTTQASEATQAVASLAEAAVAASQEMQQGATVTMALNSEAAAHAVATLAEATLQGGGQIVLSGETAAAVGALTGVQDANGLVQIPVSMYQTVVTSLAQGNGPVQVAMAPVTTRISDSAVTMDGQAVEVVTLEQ
Chain of Estrogen-related receptor gamma (Homo sapiens) (P62508 whole entry, looked up, the tested form may be a part): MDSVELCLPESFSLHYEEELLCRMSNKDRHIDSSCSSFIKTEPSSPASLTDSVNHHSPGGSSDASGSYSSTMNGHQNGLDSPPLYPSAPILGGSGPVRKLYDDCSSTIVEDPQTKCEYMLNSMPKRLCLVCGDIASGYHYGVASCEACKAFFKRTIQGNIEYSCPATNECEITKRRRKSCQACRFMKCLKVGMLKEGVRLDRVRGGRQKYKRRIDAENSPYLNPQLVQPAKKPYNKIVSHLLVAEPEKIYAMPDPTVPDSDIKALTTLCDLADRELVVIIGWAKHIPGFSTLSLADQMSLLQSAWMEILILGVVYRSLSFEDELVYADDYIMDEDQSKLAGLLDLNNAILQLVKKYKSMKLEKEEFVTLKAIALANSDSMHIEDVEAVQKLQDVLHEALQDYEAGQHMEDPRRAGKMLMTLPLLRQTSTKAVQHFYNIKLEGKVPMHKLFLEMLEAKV
Chain of X-box-binding protein 1 (Homo sapiens) (P17861 whole entry, looked up): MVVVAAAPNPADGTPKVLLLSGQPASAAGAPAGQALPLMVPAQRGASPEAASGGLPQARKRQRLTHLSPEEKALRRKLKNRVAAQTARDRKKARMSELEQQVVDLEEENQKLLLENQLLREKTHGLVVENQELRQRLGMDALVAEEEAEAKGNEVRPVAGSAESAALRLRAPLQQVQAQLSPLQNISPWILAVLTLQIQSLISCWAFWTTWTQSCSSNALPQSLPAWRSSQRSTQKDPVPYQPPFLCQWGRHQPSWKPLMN
Chain of Estrogen receptor (Homo sapiens) (P03372 whole entry, looked up, the tested form may be a part): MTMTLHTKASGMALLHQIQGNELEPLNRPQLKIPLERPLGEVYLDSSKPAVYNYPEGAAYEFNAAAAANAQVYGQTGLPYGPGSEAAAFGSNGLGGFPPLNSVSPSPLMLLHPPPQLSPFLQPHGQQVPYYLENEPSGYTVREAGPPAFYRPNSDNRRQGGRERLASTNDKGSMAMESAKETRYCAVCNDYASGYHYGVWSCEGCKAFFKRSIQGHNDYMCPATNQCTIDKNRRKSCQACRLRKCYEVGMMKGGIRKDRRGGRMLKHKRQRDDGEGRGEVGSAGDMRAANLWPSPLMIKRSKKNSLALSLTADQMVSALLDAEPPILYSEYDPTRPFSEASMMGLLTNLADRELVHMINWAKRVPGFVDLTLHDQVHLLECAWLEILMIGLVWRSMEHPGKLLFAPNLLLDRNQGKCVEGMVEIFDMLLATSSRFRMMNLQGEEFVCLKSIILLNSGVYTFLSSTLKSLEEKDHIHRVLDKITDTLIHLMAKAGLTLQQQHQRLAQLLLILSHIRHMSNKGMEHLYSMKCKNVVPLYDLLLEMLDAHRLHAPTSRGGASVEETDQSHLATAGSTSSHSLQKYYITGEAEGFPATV
Chain of Glucocorticoid receptor (Homo sapiens) (P04150 whole entry, looked up, the tested form may be a part): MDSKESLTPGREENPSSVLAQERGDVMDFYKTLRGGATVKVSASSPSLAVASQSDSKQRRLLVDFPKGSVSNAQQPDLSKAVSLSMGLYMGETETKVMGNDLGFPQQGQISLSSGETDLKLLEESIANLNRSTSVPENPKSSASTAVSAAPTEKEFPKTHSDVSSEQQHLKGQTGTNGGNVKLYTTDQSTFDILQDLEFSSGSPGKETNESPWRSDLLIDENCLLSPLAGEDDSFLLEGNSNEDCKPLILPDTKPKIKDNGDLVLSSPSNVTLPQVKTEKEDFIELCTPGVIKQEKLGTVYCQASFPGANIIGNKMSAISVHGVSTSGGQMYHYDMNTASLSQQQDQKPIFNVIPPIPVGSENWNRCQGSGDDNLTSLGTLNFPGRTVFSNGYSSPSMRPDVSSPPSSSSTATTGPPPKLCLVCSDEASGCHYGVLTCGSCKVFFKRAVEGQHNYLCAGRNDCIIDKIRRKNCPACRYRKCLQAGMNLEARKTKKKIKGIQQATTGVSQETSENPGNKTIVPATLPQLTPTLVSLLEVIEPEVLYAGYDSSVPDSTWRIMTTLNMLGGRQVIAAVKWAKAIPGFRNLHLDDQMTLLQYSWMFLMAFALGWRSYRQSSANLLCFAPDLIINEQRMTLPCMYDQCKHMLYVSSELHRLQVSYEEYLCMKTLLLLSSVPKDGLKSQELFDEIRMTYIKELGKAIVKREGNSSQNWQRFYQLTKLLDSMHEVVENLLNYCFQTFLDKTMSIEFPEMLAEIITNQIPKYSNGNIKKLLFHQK
Chain of Bile acid receptor (Homo sapiens) (Q96RI1 whole entry, looked up, the tested form may be a part): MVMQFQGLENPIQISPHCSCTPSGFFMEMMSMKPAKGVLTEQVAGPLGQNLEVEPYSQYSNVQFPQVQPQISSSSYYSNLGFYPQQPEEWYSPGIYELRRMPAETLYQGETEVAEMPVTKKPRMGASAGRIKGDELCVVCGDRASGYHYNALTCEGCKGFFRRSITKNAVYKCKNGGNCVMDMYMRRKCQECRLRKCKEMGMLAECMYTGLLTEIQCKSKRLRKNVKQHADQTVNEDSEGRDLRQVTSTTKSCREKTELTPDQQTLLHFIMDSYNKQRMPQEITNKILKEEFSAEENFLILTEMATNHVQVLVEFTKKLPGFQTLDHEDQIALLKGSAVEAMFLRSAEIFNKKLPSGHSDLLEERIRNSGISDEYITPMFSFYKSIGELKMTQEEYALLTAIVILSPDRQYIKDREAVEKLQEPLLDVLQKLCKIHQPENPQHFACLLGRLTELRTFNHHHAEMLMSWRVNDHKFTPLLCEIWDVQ

By AC50 is commonly meant the midpoint of the concentration-response curve, whichever way the signal moves. For `CC(C)(C)c1cc(/C=C2\SC(N)=NC2=O)cc(C(C)(C)C)c1O`, the compound was classed as inactive in [1], in assay [2], in [4], in [6], in assay [7] and in assay [8]. Besides, the result in assay [9], in [10], in assay [11], in [12] and in assay [13] was inactive. Moreover, the AC50 was 4.48 µM (active) in [3] and 20.8 µM (active) in assay [5].

`Clc1ccccc1C(c1ccccc1)(c1ccccc1)n1ccnc1`: the compound was called inactive in [1], in assay [2], in [4], in assay [6], in assay [7] and in assay [8]. In addition, the outcome in [14], in [9], in assay [11], in assay [12] and in [13] was inactive. For the same compound, the concentration at half-maximal activity (AC50) is 4.84 µM (active) in [3] and 11.1 µM (active) in assay [5].

Consider `COCC(C)OCC(C)OCC(C)O` (stereo unspecified), for which the compound was classed as inactive in assay [1], in [2], in assay [3], in assay [4], in assay [5] and in assay [7]. The compound was called inactive in assay [8], in assay [14], in assay [9], in assay [10], in [11] and in assay [12]. Further, in [13], the compound was classed as inactive.

As for `CC1=CC(=O)/C(=C(/C)O)C(=O)O1`, the result in assay [1], in assay [2], in assay [3], in assay [4], in assay [5] and in assay [8] was inactive. Moreover, the call in assay [15], in assay [16], in assay [9], in assay [12] and in [13] was inactive.

As to `CCN(Cc1cccnc1)C(=O)c1cccc(Cl)c1[C@]1(C)C(=O)N(Cc2ccc(OC)cc2OC)c2ccc(Cl)cc21`, the compound was called inactive in assay [1], in [2], in assay [6], in assay [8], in assay [9] and in assay [10]. For the same compound, the outcome in assay [12] was inactive. The AC50 is 1.42 µM (active) in assay [3]; 4.01 µM (active) in assay [5]; 2.58 µM (active) in [14]; 8.74 µM (active) in assay [11]; 9.65 µM (active) in [13].

As to `CC1(C)NC(=O)N(c2ccc([N+](=O)[O-])c(C(F)(F)F)c2)C1=O`, the compound was called inactive in [1], in assay [2], in [3], in assay [17], in [5] and in [18]. The compound was classed as inactive in [6], in [7], in assay [14], in assay [15], in assay [16] and in assay [9]. Further, the result in assay [10], in assay [11], in [12] and in assay [13] was inactive.

In the case of `CCOC(=O)O[C@H](C)OC(=O)c1ccc2c(c1)cc(C(=O)NC1CCN(C(C)C)CC1)n2Cc1cc(-c2ccc(Cl)s2)on1`, the compound was called inactive in [1], in [2], in assay [3], in assay [4], in assay [5] and in assay [6]. For the same compound, the outcome in assay [8], in assay [14], in assay [9], in [12] and in assay [13] was inactive.

Take `CCCCCCCCCCCC[N+](C)(C)C`: the call in [1], in assay [2], in [3], in [5], in assay [18] and in assay [8] was inactive. Besides, the compound was classed as inactive in assay [14], in assay [15], in assay [16], in [9], in assay [10] and in assay [11]. Besides, the compound was classed as inactive in assay [12] and in assay [13]. In addition, the AC50 in [5] is 33.4 µM (active).

As to `Cc1oc2c(NC(=O)c3c(Cl)cccc3Cl)cccc2c1C(C)(C)O`, the concentration at half-maximal activity (AC50) in [1] is 33.1 µM (active); in assay [3], 4.01 µM (active). The compound was called inactive in [2], in assay [5], in assay [18], in [8], in assay [14] and in [15]. The compound was classed as inactive in [10], in assay [11], in assay [12] and in assay [13].
